Compound activity (PubChem)
In the library only some 0.46% were active in any assay of this set; here they are far more common.
PKM2 activator: qHTS Assay for Activators of Human Muscle isoform 2 Pyruvate Kinase. purified PKM2, Kinase-Glo ATP luminescence, activation; response scale: 0% is enzyme alone, no compound. Potency, µM (top dose mostly 57.5 µM), most hits filed as activators. actives 0.34% (n = 260,000). AID 1631, 2009; note: nearly all actives have a fitted effect of over 55% in size
Target sequence (P14618 whole entry, looked up, canonical isoform): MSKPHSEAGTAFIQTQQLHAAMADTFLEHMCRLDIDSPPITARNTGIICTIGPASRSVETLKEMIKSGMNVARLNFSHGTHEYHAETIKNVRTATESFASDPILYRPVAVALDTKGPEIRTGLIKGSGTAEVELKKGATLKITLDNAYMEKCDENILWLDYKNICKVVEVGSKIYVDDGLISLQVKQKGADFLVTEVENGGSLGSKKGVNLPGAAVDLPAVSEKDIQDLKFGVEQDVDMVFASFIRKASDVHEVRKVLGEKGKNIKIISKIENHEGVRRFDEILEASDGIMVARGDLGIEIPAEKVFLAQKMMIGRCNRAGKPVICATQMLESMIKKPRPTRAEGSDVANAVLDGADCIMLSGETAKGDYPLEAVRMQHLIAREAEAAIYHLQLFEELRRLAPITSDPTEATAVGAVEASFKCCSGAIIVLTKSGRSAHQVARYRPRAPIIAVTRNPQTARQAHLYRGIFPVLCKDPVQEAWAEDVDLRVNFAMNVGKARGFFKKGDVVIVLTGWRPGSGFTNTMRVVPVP
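Purified hPK-M2 (>95% pure) converted ADP (0.1 mM final) to ATP with 0.5 mM PEP in 50 mM imidazole pH7.2, KCl, MgCl2, Tween 20, BSA; 1 h at room temperature. ATP detected by Kinase-Glo luminescence.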
PINK1 expr mod: A Quantitative High throughput Screen to Identify Chemical Modulators of PINK1 Expression | actives 0.2% (n = 410,000) | PINK1 immunofluorescence, high-content cytometry, 24 h | Potency, µM (top dose mostly 76.6 µM), actives largely listed as activators | AID 624263, 2012; active = well fitted activation curve with a large enough effect; inconclusive = small, poorly fitted or top-dose-only effect; cell line not stated here; note: nearly all actives have a fitted effect of over 65% in size
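Compound titrations (5 concentrations, 24 h) on a stable cell line; DMSO and CCCP controls. Endpoint: fixed-cell PINK1 immunofluorescence with mitochondrial, cell and nuclear markers, scanned by microplate cytometer.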
Chronic BCR inh: qHTS Assay to Find Inhibitors of Chronic Active B-Cell Receptor Signaling. ABC-DLBCL IkBa-CBG/CBR reporter, luminescence ratio, 4 h. Potency, µM (highest dose often 46.1 µM), usual class: inhibitors. actives 0.05% (n = 340,000); active = well fitted inhibition curve with a large enough effect in the signal ratio, with a control signal flat, not every such curve was filed as active; inconclusive = small, poorly fitted or top-dose-only effect, or effect the other way, or a change in a side signal; the % refers to the signal ratio
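Doxycycline induced both beetle luciferases in TMD8 lymphoma cells; IKK-driven degradation limits the IkappaBalpha-fused green signal, while red luminescence normalises for cell number and nonspecific effects. Compounds tested up to 46 uM, 4 hrs.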
Pin1 inhibitor: qHTS Assay to Find Inhibitors of Pin1; Peptidyl-prolyl cis-trans isomerase NIMA-interacting 1 (Homo sapiens), Q13526; Pin1 FP peptide displacement, HiFluor488, 10 min; Potency, µM (highest dose often 115 µM), most hits filed as inhibitors; actives 0.009% (n = 390,000); active = well fitted inhibition curve with a large enough effect in the polarisation, with a control signal flat, not every such curve was filed as active; inconclusive = small, poorly fitted or top-dose-only effect, or effect the other way, or a change in a side signal; inactive = no such curve, though single readings can be large or run the other way; the % refers to the polarisation
Target sequence (Q13526 whole entry, looked up): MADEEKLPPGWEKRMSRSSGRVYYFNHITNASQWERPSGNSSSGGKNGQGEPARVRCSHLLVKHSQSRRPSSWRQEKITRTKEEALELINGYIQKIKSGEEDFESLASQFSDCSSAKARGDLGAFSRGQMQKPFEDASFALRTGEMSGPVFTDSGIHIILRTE
B2AR arrestin: qHTS assay of beta-arrestin-biased ligands of beta2-adrenergic receptor; actives 0.02% (n = 330,000); Potency, µM (top dose mostly 46.1 µM), actives largely listed as activators; beta-arrestin recruitment to beta2AR, cell-based reporter; Beta-2 adrenergic receptor (Homo sapiens), P07550; AID 492947, 2010; note: nearly all actives have a fitted effect of over 65% in size
miR-21 act: qHTS Assay for Modulators of miRNAs and/orActivators of miR-21 | AID 2288, 2010 | HeLa miR-21 FLuc reporter, luciferase, 48 h | Potency, µM (doses to about 38.3 µM), usual class: activators | 340,000 tested, under 10 active;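 note: miR-21 action dims this reporter so a rising signal means less miR-21 action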
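Compounds were titrated across several concentrations (up to approximately 40 uM) and incubated 48 hours with HeLa miR-21-FLuc reporter cells (miR-21 target sequence downstream of FLuc, endogenous miR-21). Readout was firefly luciferase luminescence after lytic detection reagent.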
Large screens that a line does not name were inactive. Unless noted, calls come from the whole dose curve; as a rule, active = well fitted curve in the direction sought with a large enough effect; inconclusive = small, poorly fitted or top-dose-only effect, or another doubt; inactive = no such curve, though single readings can be large; an effect the other way counts as inactive or inconclusive.

CCNc1ccc(-c2nc(-c3ccncc3)no2)cc1[N+](=O)[O-]	PINK1 expr mod 14µM (no result: PKM2 activator, Chronic BCR inh, B2AR arrestin)
O=C(c1cscn1)N1CCOc2ccc(CN3CCC(Oc4cccnc4)CC3)cc2C1	none (no result: PKM2 activator, Chronic BCR inh, Pin1 inhibitor, B2AR arrestin, miR-21 act)
CC[n+]1c(/C=C/Nc2ccccc2)sc2ccccc21	none
Cc1nc(CC(=O)NCC2Cc3cc(F)cc(-c4ccc(F)c(C)c4)c3O2)cs1 (configuration not stated)	none (no result: PKM2 activator, Chronic BCR inh, Pin1 inhibitor, B2AR arrestin, miR-21 act)
O=C(c1ccco1)N1CCN(C(=O)c2cc(Cl)nc3ccccc23)CC1	Pin1 inhibitor inconclusive (no result: PKM2 activator, miR-21 act)
COC(=O)c1c(N)c(C#N)c2n1CCCCC2	PINK1 expr mod 8.9µM
N#CC(C#N)=C1C=C2C=C(N3CCCCCC3)CCC2CC1 (configuration not stated)	PINK1 expr mod 11µM, Chronic BCR inh inconclusive
O=C(NC1CC1)c1cc(-c2ccco2)nc2ccccc12	PKM2 activator inconclusive, Pin1 inhibitor 21µM
O=C(Cc1ccc(Cl)cc1)Nc1ncc([N+](=O)[O-])s1	PINK1 expr mod inconclusive, Chronic BCR inh inconclusive
N#CC(C#N)=C1C=C2C=C(N3CCOCC3)CCC2CC1 (configuration not stated)	PINK1 expr mod 16µM, Pin1 inhibitor inconclusive
CC(/C=C/c1ccccc1)=N\NC(N)=S	Chronic BCR inh inconclusive, B2AR arrestin 8.9µM
CN1CCN(C2=CC3=CC(=C(C#N)C#N)CCC3CC2)CC1 (configuration not stated)	PINK1 expr mod inconclusive, Chronic BCR inh inconclusive, Pin1 inhibitor inconclusive
Cc1cc(C)c2c(N)c(C(=O)N/N=C/c3cccs3)sc2n1	PINK1 expr mod 25µM, Chronic BCR inh inconclusive, Pin1 inhibitor inconclusive
CCCn1nnc(NC(=O)c2ccc(-c3cccc(Cl)c3)o2)n1	none
CCn1cc(C(=O)O)c(=O)c2cc(F)c(N/N=C/c3ccccc3[N+](=O)[O-])cc21	PINK1 expr mod 40µM
NC(=O)C1CCN(c2nc(-c3cccc(C(F)(F)F)c3)cs2)CC1	none (no result: PKM2 activator, PINK1 expr mod, Chronic BCR inh, B2AR arrestin, miR-21 act)
COC(=O)C1=C(COc2ccc(F)cc2)NC(=O)NC1c1ccc(C)cc1C (configuration not stated)	PINK1 expr mod 11µM
CCCC[n+]1c(/C=C/c2ccc(N(C)C)cc2)sc2ccccc21	PINK1 expr mod 5µM (no result: PKM2 activator, Chronic BCR inh, Pin1 inhibitor, B2AR arrestin, miR-21 act)
CC(/C=C/c1ccccc1)=N\NC(=S)NC(C)C	Chronic BCR inh inconclusive
O=C(COc1ccc(Cl)cc1)Nc1ncc([N+](=O)[O-])s1	PINK1 expr mod 16µM, Chronic BCR inh inconclusive
O=C(O)c1cc(-c2ccco2)nc2ccccc12	Pin1 inhibitor inconclusive
COc1ccc(/C=N/NC(=O)c2sc3nc(C)cc(C)c3c2N)cc1	none
COc1cc(F)c(S(=O)(=O)N2CCN(S(=O)(=O)c3ccc(N)cc3)CC2)c(F)c1	none (no result: PKM2 activator, PINK1 expr mod, Chronic BCR inh, B2AR arrestin, miR-21 act)
O=C(OCC(=O)N1CCN(C(=O)c2ccco2)CC1)c1cc(-c2ccco2)nc2ccccc12	PKM2 activator 16µM, Pin1 inhibitor inconclusive
COc1cc(=O)n2c(c1C(=O)NC(C)c1ccco1)CCN(C(=O)c1cccc(C)c1C)CC2 (configuration not stated)	none (no result: PKM2 activator, Chronic BCR inh, Pin1 inhibitor, B2AR arrestin, miR-21 act)
COc1ccc(N=Cc2c(O)n(-c3cccc(C)n3)c(=O)c3ccccc23)c(OC)c1	PINK1 expr mod 45µM, Pin1 inhibitor inconclusive
COCCNc1ccc(-c2nc(-c3ccncc3)no2)cc1[N+](=O)[O-]	none (no result: PKM2 activator, Chronic BCR inh, B2AR arrestin)
O=C(O)c1cc(-c2ccco2)nn1-c1ccc(Cl)cc1	none (no result: Pin1 inhibitor)
O=C(Cc1ccc(Br)cc1)Nc1ncc([N+](=O)[O-])s1	PINK1 expr mod 25µM, Chronic BCR inh inconclusive
Cc1cccc(Cn2c(=O)n(-c3ccc(CC(=O)NCc4ccco4)cc3)c(=O)c3sccc32)c1	Chronic BCR inh 5µM
Cc1c(NC(=O)/C(C#N)=C/c2c(Oc3ccccc3)nc3ccccn3c2=O)c(=O)n(-c2ccccc2)n1C	Chronic BCR inh 18µM
COc1ccccc1NS(=O)(=O)c1ccc2ccccc2c1	none (no result: PKM2 activator)
O=C(NCC1Cc2cc(-c3cnc4ccccc4c3)cc(F)c2O1)c1cnsn1 (configuration not stated)	none (no result: PKM2 activator, Chronic BCR inh, Pin1 inhibitor, B2AR arrestin, miR-21 act)
CCC1(C2CCN(Cc3c(C)[nH]c4ccccc34)CC2)NC(=O)N(Cc2ccc3c(c2)OCO3)C1=O (configuration not stated)	none (no result: PKM2 activator, Chronic BCR inh, Pin1 inhibitor, B2AR arrestin, miR-21 act)
O=C(c1ccco1)N1CCN(C(=O)c2cc(-c3ccccn3)nc3ccccc23)CC1	PKM2 activator 20µM
O=C(Nc1ccccc1)[C@@H]1[C@@H]2C(=O)N(c3ccc(F)cc3)C(=O)[C@@H]2[C@H]2C=CC=NN21	PKM2 activator 8.9µM, Chronic BCR inh inconclusive
CCn1nnc(NC(=S)NC(=O)c2ccc(-c3cccc(Cl)c3)o2)n1	Chronic BCR inh inconclusive, B2AR arrestin 18µM
Cc1ccc(C(=O)NCCn2c(N)c(C#N)c3nc4ccccc4nc32)cc1	PKM2 activator inconclusive, PINK1 expr mod inconclusive, Chronic BCR inh inconclusive, Pin1 inhibitor inconclusive
COc1ccc(NS(=O)(=O)c2ccc3ccccc3c2)c2ncccc12	Chronic BCR inh 3.2µM (no result: PKM2 activator)
CCC(CC)=NNc1ccc(S(N)(=O)=O)cc1[N+](=O)[O-]	PKM2 activator 18µM
Cc1cccc(NC(=O)c2ccc(NCCc3ccccc3)c([N+](=O)[O-])c2)c1	PINK1 expr mod 14µM, Pin1 inhibitor inconclusive
NC(=O)C1CCN(c2ncc(-c3cccc(N4CCCC4)c3)s2)CC1	none (no result: PKM2 activator, PINK1 expr mod, Chronic BCR inh, B2AR arrestin, miR-21 act)
CC(Sc1nc(N)c2c3c(sc2n1)CSC(C)(C)C3)C(=O)Nc1ccccc1 (configuration not stated)	PKM2 activator 7.1µM, PINK1 expr mod inconclusive
Cc1ccc(-n2nc(-c3ccco3)cc2C(=O)O)c(C)c1	PKM2 activator 28µM
N#Cc1c(N)n(CCNC(=O)c2ccc(Cl)cc2)c2nc3ccccc3nc12	PKM2 activator 28µM, Pin1 inhibitor inconclusive
CC(Sc1nc(NCc2ccccc2)nc(N(C)C)n1)C(=O)Nc1ccccc1 (configuration not stated)	PINK1 expr mod inconclusive
CC(C)Cc1nc2cc(NS(=O)(=O)N(C)C)cc(C(=O)N3CCc4sccc4C3)c2n1C	none (no result: PKM2 activator, Chronic BCR inh, Pin1 inhibitor, B2AR arrestin, miR-21 act)
Cc1cccc(S(=O)(=O)c2c(N)n(Cc3ccco3)c3nc4ccccc4nc23)c1	PKM2 activator 22µM, Pin1 inhibitor inconclusive
O=C(NCCN1CCOCC1)c1cnn(-c2nccc(-c3cc4ccccc4o3)n2)c1C1CC1	none (no result: PKM2 activator, Chronic BCR inh, Pin1 inhibitor, B2AR arrestin, miR-21 act)
CCn1cc(C(=O)O)c(=O)c2cc(F)c(N3CCN(C(=S)Nc4ccccc4OC)CC3)cc21	Chronic BCR inh inconclusive, Pin1 inhibitor inconclusive
